Source: PubChem BioAssay (several laboratories)
Rows were chosen to be rich in hits. Some 1.5% of all compounds tested hit in one or more screens of this group.
PABP polyA inh – blocks human PABP binding to poly(A) RNA | fluorescence polarization | calls only at 35 µM | actives 1% (n = 290,000);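 note: calls also rest on retests at 20 µM and on dose response follow-up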
Target sequence (P11940 whole entry, looked up): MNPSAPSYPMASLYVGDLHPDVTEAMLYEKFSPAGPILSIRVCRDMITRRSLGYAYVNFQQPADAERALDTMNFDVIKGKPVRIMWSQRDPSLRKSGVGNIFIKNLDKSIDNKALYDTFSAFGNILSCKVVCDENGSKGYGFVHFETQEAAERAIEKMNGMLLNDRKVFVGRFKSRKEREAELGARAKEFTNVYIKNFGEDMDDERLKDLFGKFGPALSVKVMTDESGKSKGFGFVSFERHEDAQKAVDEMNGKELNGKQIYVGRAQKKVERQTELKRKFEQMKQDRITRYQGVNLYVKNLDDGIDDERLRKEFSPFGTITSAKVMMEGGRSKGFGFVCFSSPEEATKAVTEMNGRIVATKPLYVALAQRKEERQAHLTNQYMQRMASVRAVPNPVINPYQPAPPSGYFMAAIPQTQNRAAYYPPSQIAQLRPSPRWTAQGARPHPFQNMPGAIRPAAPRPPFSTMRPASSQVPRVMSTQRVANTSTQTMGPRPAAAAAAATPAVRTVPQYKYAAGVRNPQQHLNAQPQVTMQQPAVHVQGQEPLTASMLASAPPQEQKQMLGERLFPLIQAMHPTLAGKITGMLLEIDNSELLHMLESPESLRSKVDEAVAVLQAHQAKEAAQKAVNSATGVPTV
eIF4E 4G PPI – eIF4E/eIF4G interaction inhibition in translation initiation; P63073+Q04637; TR-FRET eIF4E-eIF4GI(517-606) binding, 2 h; inhibition, % at 21.7 µM; actives 0.37% (n = 220,000); AID 782;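 active = inhibition above about 30%, limit read from the data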;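 note: 0% = full FRET control wells and 100% = background wells lacking eIF4GI fragment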
eIF4H inh – inhibitors of RNA binding by human eIF4H | Q15056 | eIF4H fluorescence polarization binding assay | inhibition, % at 35 µM | actives 0.94% (n = 290,000) | AID 2012;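 note: calls also rest on retests at 20 µM and on dose response follow-up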
PABP1 MLLE inh – inhibitors of microRNA-mediated deadenylation, human PABP1 MLLE binding. GST-MLLE / FITC-PAM2 fluorescence polarization. inhibition, % at 20 µM. P11940. actives 0.36% (n = 360,000); in the data active = inhibition above about 35%, passing the limit was not always enough;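 note: plate controls were DMSO wells with GST-MLLE for no effect and wells lacking GST-MLLE protein for full effect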
* hit, by the source's call; i = inactive; u = inconclusive; x = not tested or not shown; + = active, no number; [ ] = another dose, or the depositor's remark. Unless noted, the rule behind the calls is not given here.

SMILES	PABP polyA inh	eIF4E 4G PPI	eIF4H inh	PABP1 MLLE inh
CC(=O)Nc1ccnn1C1CCN(C(=O)c2cccc(C)c2C)CC1	i	x	-10	-2
O=C(c1sc2cc(F)ccc2c1Cl)N1CCN(c2ccccc2)CC1	+	4	76*	7
c1ccc2c(c1)NCC1CCCN21 (configuration not stated)	i	x	104*	8
CCc1nc2ccc(C(=O)N(C)CCCN(C)C)cn2c1N(CC)CCOC	x	x	x	3
C/C(=N\NC(=S)NCc1ccccc1)c1cccc(Br)c1	i	-1	-5	23
COc1ccc2nc3n(c(=O)c2c1)-c1ncccc1C(=O)NC3CC(C)C (configuration not stated)	x	x	x	11
CCOC(=O)c1sc(=S)n(C)c1NC(=O)c1ccccc1Cl	i	-1	1	43*
O=C(O)CCCN1C(=O)/C(=C/c2ccc(-c3nc4ccccc4s3)o2)SC1=S	+	0	u	-71
O=C1C2CC=C(Cl)CC2C(=O)N1CN(Cc1ccco1)CN1C(=O)C2CC=C(Cl)CC2C1=O (configuration not stated)	+	0	66*	-7
CCCCn1c(-c2cccnc2)nc2cc3[nH]c(=O)c(C(C)C)nc3cc21	+	x	76	-30
CCOC(=O)CNC(=O)c1ccc(C)cc1	i	-2	-8	0
O=S(=O)(NCCNS(=O)(=O)c1cccs1)c1cccs1	i	-4	5	-11
CC1=C(C(=O)Nc2ccccc2)C(c2ccc(C)o2)n2c(s/c(=C\c3ccco3)c2=O)=N1 (configuration not stated)	+	2	84*	-76
COC(=O)c1ccccc1NC(=S)NC(=O)c1ccc2c(c1)OCO2	i	x	-5	42*
Cc1c(C(=O)NCc2ccc([N+](=O)[O-])cc2)sc(=O)n1Cc1ccc2c(c1)OCO2	x	x	x	8
CCn1c(SCc2ccccc2Cl)nc2nc3c(cc2c1=O)CCCC3	+	4	+	-9
Cc1[nH]c(C)c(S(=O)(=O)NCCc2ccccc2)c1C(=O)N1CCCCC1	i	x	-2	-12
O=C(NC1CC1)C1CCN(C2CCN(C(=O)Cc3ccc(F)cc3)CC2)CC1	i	4	-6	9
CC(C)(C)n1nnnc1C(CCc1ccccc1)N1CCN(C/C=C/c2ccccc2)CC1 (configuration not stated)	x	x	x	-3
Cc1cccc(OC(=O)CN2C(=O)C3C4CCC(C4)C3C2=O)c1C (configuration not stated)	i	-1	-3	8
N#CC1=C2SCN(c3ccccc3)CN2C(=O)CC1c1c(Cl)cccc1Cl (configuration not stated)	i	-5	-2	-6
O=[N+]([O-])c1ccc(CSc2ccc(S(=O)(=O)N3CCOCC3)cn2)cc1	x	x	x	37*
O=C(NCC(=O)N1CCC(Cc2ccccc2)CC1)c1ccccc1F	x	x	x	5
Cc1oc(/N=C/c2ccc(Cl)cc2)c(C#N)c1C	+	3	53*	-2
Cc1ccc(NC(=O)CN2C(=O)S/C(=C\c3cccn3-c3cccc(C(=O)O)c3)C2=O)c(C)c1	+	11	91*	7
SMILES	PABP polyA inh	eIF4E 4G PPI	eIF4H inh	PABP1 MLLE inh
Cc1ccnc(SCc2cc(=O)c(OC(=O)c3ccco3)co2)n1	+	4	7.6*	-2
CCN1c2ccccc2N(C)C1(C)c1ccccc1 (configuration not stated)	+	43*[fluorescence artefact?]	84*	24
COc1ccc(NC(=S)NC(C)Cc2cccs2)cc1 (configuration not stated)	+	3	108*	-48
COc1ccc(C(C)(O)c2nc(-c3ccccc3C)cs2)cc1 (configuration not stated)	x	x	x	5
CC(C)OC(=O)[C@H]1[C@H](c2ccc(Cl)cc2)[C@@](C#N)(C(N)=O)[C@@H]2C=CC(C(N)=O)=CN21	+	4	53*	2
COC(=O)[C@H](Cc1ccccc1)NC(=O)/C=C/[C@H]1O[C@@H](n2cc(C)c(=O)[nH]c2=O)C[C@@H]1O	x	x	x	14
Cc1ccc(C)c(C(O)c2ncc(-c3ccc(C(F)(F)F)cc3)[nH]2)c1 (configuration not stated)	x	x	x	1
CCCc1nc2ccc(C)cn2c1Cc1ccc(OC)cc1C	x	x	x	-20
[O-][n+]1cc(Cl)cc(Cl)c1	x	x	x	-5
C[C@]1(CC/C(=C/CO)CO)[C@H](C=O)CC[C@@]23COC(=O)C2=CCC[C@@H]31	x	x	x	-2
Cc1ccc(CNc2ccc3c(c2)OCO3)cc1	u	12	u	69
CCOC(=O)C1=CCN(S(=O)(=O)c2ccccc2C(=O)OC)C1c1ccc(Cl)cc1 (configuration not stated)	x	x	x	-16
CCNC(=O)OCCC12CC3CC(CC(C3)C1)C2	+	4	-12	-5
COc1ccc(OC)c(CNC(=O)c2[nH]c(C(F)(F)F)nc2-c2ccccc2)c1	x	x	x	14
Cc1c(NC(=O)C(C)OC(=O)/C=C/c2ccco2)c(=O)n(-c2ccccc2)n1C (configuration not stated)	+	6	78*	0
C=Cn1cc(CNC[C@H]2O[C@@H](n3cnc4c(=O)[nH]c(N)nc43)[C@H](O)[C@@H]2O)c(C)n1	x	x	x	-14
CC1=C(C#N)c2nc(N)c(C#N)c(C)c2/C1=C\c1ccc(-c2ccccc2C(=O)O)o1	+	12	86*	-4
COc1cc(NS(=O)(=O)c2ccc(NC(=S)NC(=O)c3sc4cc(F)ccc4c3Cl)cc2)nc(OC)n1	i	0	2	41*
Cc1oc(/N=C/c2ccc(O)cc2O)c(C#N)c1C	i	1	u	32
CCOc1ccc(N2CC(C(=O)Nc3cccc(S(=O)(=O)NC4=NCCC4)c3)CC2=O)cc1 (configuration not stated)	i	97*	-5	-13
O=C(CSCC(=O)N1CCCCC1)Nc1nc(-c2ccccc2)c(-c2ccccc2)s1	+	-15	80*	-14
COc1ccc(C2/C=C\CN(C(=O)c3ccccc3)[C@H](Cc3ccccc3)C(=O)N2Cc2ccc(F)cc2)cc1 (some centres not stated)	i	60*	-10	-13
COC(=O)/C=C/COc1ccccc1[N+](=O)[O-]	i	1	-4	-8
Clc1ccc(/C=N/c2c(-c3ccco3)nc3ccccn23)cc1	+	11	128*	39*
CCOc1ccc(-c2csc(NNC3=NCCCCC3)n2)cc1	i	1	15	37*
SMILES	PABP polyA inh	eIF4E 4G PPI	eIF4H inh	PABP1 MLLE inh
O=C(c1ccco1)N(CCC(c1ccccc1)c1ccco1)Cc1ccco1 (configuration not stated)	i	13	68*	-10
Cc1nc2ccc(C(=O)NCCCN3CCCC3=O)cn2c1N(C)C(=O)CCc1ccccc1	x	x	x	3
COc1ccc(-n2ccnc(SCC(=O)NC3CCCCC3)c2=O)cc1	i	x	-9	24
O=CNc1ccc2c3c(cccc13)-c1ccccc1-2	x	x	x	47*
C[C@@H]1CN([C@H](C)CO)C(=O)CCCn2cc(nn2)CO[C@H]1CN(C)C(=O)OCc1ccccc1	x	x	x	4
Cc1c(/C=N/NC(=O)C2(O)c3ccccc3-c3ccccc32)cnn1C	i	6	-7	5
Cc1ccc(O)c(NC2=C(Cl)C(=O)N(Cc3ccccc3)C2=O)c1	i	31*	9	-6
O=C(Cc1cccs1)N/N=C/C=C\c1ccco1	+	0	103*	-6
CCN(CC)c1ccc(/C=N/Nc2nn[nH]n2)cc1	+	2	51*	-123
S=C(Nc1ccc2nc(-c3ccccn3)c(-c3ccccn3)nc2c1)N1CCOCC1	i	2	34	46*
